Several values for one entry are separate records, joined by “and”; a condition that tells them apart may be missing. Identical values can stand only once. About 2,400 (0.59%) of roughly 410,000 compounds were called active. Rule as the data show it: active = max activation above about 30%; inactive = the rest. The full list was thinned out, with actives kept by preference. Where a SMILES comes first, the peptide text is derived from it. Bridges are numbered along the chain shown (N, C = ends). [ ]: non-standard residue; d: D form. The star is where a group is joined. X1 = CC[C@H](C)CCCCC(=O)*; Dab = NCC[C@H](N)C(=O)O

In PubChem BioAssay AID652048 (National Center for Advancing Translational Sciences (NCATS), 2013) one finds max activation data, which are given here for 80 compounds.

The target in this test is D(3) dopamine receptor (Homo sapiens) (UniProt P35462). Nature of the test: qHTS of D3 Dopamine Receptor Agonist: qHTS. Also: 0% is about no effect. Conditions: D3R DiscoveRx beta-arrestin cells, luminescence, 90 min; hits give high values. An outline of the steps: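 Agonist mode: compounds and dopamine controls were applied to plated cells for 90 min at 37 degrees C after an overnight attachment at 1500 cells/well. Luminescent read-out followed 30 - 60 minutes at room temperature with DiscoveRx detection reagent.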
D(3) dopamine receptor (Homo sapiens), sequence (P35462 whole entry, looked up): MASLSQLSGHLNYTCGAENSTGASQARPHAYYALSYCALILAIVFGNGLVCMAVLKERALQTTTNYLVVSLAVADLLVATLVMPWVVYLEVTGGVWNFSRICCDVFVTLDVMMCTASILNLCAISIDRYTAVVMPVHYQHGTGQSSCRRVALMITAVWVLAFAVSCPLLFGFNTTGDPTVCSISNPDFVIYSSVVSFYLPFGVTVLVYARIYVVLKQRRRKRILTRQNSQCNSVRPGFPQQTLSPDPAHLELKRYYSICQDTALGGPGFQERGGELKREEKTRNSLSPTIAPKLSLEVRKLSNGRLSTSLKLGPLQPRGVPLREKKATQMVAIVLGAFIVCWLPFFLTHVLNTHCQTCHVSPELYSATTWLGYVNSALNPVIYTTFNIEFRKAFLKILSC
On the technique in general: In qHTS, concentration-response curves come from the screen itself.
`CCN1CCN(C(=O)c2ccc(CN(c3ccc(C)c(C)c3)S(C)(=O)=O)cc2)CC1`: the max activation was -12.8% (inactive). In the case of `COc1cc(C(=O)NCC(=O)N2CC=C(c3ccccc3)CC2)cc(OC)c1OC`, the max activation is -3.75% (inactive). `CC[C@H](C)CCCCC(=O)N[C@@H](CCN)C(=O)N[C@H](C(=O)N[C@@H](CCN)C(=O)N[C@H]1CCNC(=O)[C@H]([C@@H](C)O)NC(=O)[C@H](CCN)NC(=O)[C@H](CCN)NC(=O)[C@H](CC(C)C)NC(=O)[C@@H](CC(C)C)NC(=O)[C@H](CCN)NC1=O)[C@@H](C)O` (X1-[Dab]T[Dab][Dab][Dab][dL]L[Dab][Dab]T; lactam 4-C): the max activation was 0.26% (inactive). In the case of `CCCn1c(NCc2ccc(N(CC)CC)cc2)nc2ccccc21` it was -7.25% (inactive); in that of `COc1ccc2sc(-c3ccc(N(C)C)cc3)c(C#CCO)c2c1`, 38.4% (active); in that of `Cc1ccc(CN2CCC(CNC(=O)c3cnn(-c4ccccc4Cl)c3C3CCN(C(=O)OC(C)(C)C)CC3)CC2)cc1`, -13.6% (inactive). In the case of `COc1cc2c(cc1OC)[C@@H](Cc1cc(OC)c(OC)c(OC)c1)[N+](C)(CCCOC(=O)CC/C=C/CCC(=O)OCCC[N+]1(C)CCc3cc(OC)c(OC)cc3[C@H]1Cc1cc(OC)c(OC)c(OC)c1)CC2` (stereo not given in full), the max activation was 4.34% (inactive) and 3.72% (inactive). On to `COc1cc(-n2c(C)nc3cc(C(=O)NCc4ccco4)ccc32)cc(OC)c1OC`, for which the max activation is -12.8% (inactive). For `COc1ccc(OC)c(-n2nnc(-c3nc(-c4cc(OC)c(OC)c(OC)c4)no3)c2C)c1` the value was 31.2% (active); for `COc1cccc2cc(-c3nc(Cl)c4c5c(sc4n3)CC(C)CC5)c(=O)oc12` (stereo not given), 8.91% (inactive); for `Cn1c(=O)c2c(nc(Br)n2CCSc2nc3ccccc3o2)n(C)c1=O`, 4.26% (inactive). In the case of `CC(=O)Oc1ccccc1C(=O)Nc1ncc([N+](=O)[O-])s1` it was 6.84% (inactive); in that of `Cc1cc(C)cc(C(=O)NCC(=O)OCC(=O)N2CCCCC2)c1`, -0.844% (inactive). As to `CCNS(=O)(=O)c1cc(-c2nnc(Nc3cccc(C(F)(F)F)c3)c3ccccc23)ccc1C`, the max activation was 13.3% (inactive).

Regarding `NC(=O)C1(N2CCCCC2)CCN(C(=S)Nc2ccc(Cl)cc2)CC1`, the max activation is 32.5% (active).

Regarding `Cc1cc(C)cc(NC(=O)N(C)Cc2ccccc2)c1`, the max activation was -3.6% (inactive). In the case of `O=C(Cn1c(-c2cccs2)cc2ccccc21)NCCc1ccc(Cl)cc1` it was -7.79% (inactive); in that of `Cc1c(C=O)c2ccccn2c1C(=O)c1ccncc1`, 31.8% (active); in that of `N[C@H]1CN(c2c(F)cc3c(=O)c(C(=O)O)cn(C4C[C@H]4F)c3c2Cl)CC12CC2` (stereo not given in full), -3.15% (inactive). For `COC(=O)c1ccc(NC(=O)CCc2c(C)nc3c(c(C)nn3-c3ccc(C)cc3)c2C)cc1` the value was 4.91% (inactive); for `CO[C@H]1[C@@H](O)[C@H](N)[C@@H](O[C@H]2O[C@H]([C@H](C)N)CC[C@H]2N)[C@H](O)[C@@H]1N(C)C(=O)CN`, 4.34% (inactive); for `Oc1ccccc1N1CCN(c2ncnc3sc(-c4ccccc4)cc23)CC1`, 31.1% (active).

In the case of `Cc1oc2c(F)c(F)c(F)c(F)c2c1S(=O)(=O)Nc1cccc(C(F)(F)F)c1`, the max activation is 39.8% (active).

Turning to `CCCCN(CC)CCCNC(=O)c1nn(C)c2c1CSc1ccccc1-2`, the max activation is 3.9% (inactive). As to `Cc1ccc(CNC(=O)c2cccc3c2C(=O)c2ccc(N4CCC(C)CC4)cc2S3(=O)=O)cc1`, the max activation was 54.8% (active).

With `Cn1c(=O)sc2cc(NS(=O)(=O)c3ccc(C(C)(C)C)cc3)ccc21`, the max activation was -11% (inactive). As for `COC(=O)[C@@H]1CC2=CC(=O)CC[C@]2(C)[C@@]23O[C@@H]2C[C@@]2(C)[C@@H](CC[C@@]24CCC(=O)O4)[C@H]13`, the max activation is 3.79% (inactive). In the case of `Cc1ccc(-c2nc3cccc(C)n3c2Nc2ccc3c(c2)OCCO3)cc1` it was -6.45% (inactive); in that of `COc1ccc(NC(C)=O)cc1NC(=O)CN1CCN(c2ccc(F)cc2)CC1`, 3.91% (inactive). Take `Cc1oc2c(C)c3oc(=O)c(CC(=O)N[C@@H](CC(C)C)C(=O)N[C@@H](Cc4ccccc4)C(=O)O)c(C)c3cc2c1C`: the max activation is 11.4% (inactive).

Take `O=C(CCc1cn(Cc2ccc(F)cc2)c2ccccc12)NC1CCCCC1`: the max activation is -6.69% (inactive). For `COc1ccc(-c2noc(CSc3nnc(-c4ccccc4)n3-c3ccc(F)cc3)n2)c(OC)c1` the value was -1.45% (inactive); for `COc1ccccc1C(=O)N1CCNC(=O)C1CC(=O)Nc1ccc(Cl)cc1` (stereo not given), 4.77% (inactive).

Turning to `CCOc1cccc(NC(=O)c2ccc(F)c(S(=O)(=O)N(CC)c3cccc(C)c3)c2)c1`, the max activation is 6.21% (inactive).

On to `c1ccc(-c2cnc(CN3CCN(c4ccccc4)CC3)o2)cc1`, for which the max activation is 47.7% (active). In the case of `COc1cc2c(cc1OC)CC(=O)N(CCCN(C)C[C@H]1Cc3cc(OC)c(OC)cc31)CC2` it was -16.3% (inactive); in that of `COc1ccccc1-n1c(=S)[nH]c2c(sc(=S)n2-c2ccc(C)cc2C)c1=O`, 37.7% (active). Consider `CCOc1ccccc1N(CC)C(=O)c1cc2ccc3cccnc3c2[nH]1`, for which the max activation is 8.81% (inactive). For `Cc1nn2c(=O)cc(COC(=O)CNC(=O)c3ccc(F)cc3)nc2s1` the value was -2.47% (inactive); for `Cc1ccc(NC(=O)CSc2nc3c([nH]c4ccccc43)c(=O)n2-c2ccccc2)cc1Cl`, -9.55% (inactive). For `CSc1ncnc2c1ncn2CC(=O)C1CCC2C3CCC4=CC(=O)CCC4(C)C3CCC12C` (stereo not given) the value was 53.2% (active); for `COc1ccc(-c2nc3c(s2)CCc2onc(-c4ccc(OC)cc4)c2-3)cc1`, 5.32% (inactive); for `CCC(=O)N1N=C(c2ccc(OC)cc2)CC1c1cn(-c2ccccc2)nc1-c1cccs1` (stereo not given), -10.2% (inactive).

On to `CCOc1ccc(OCC)c(Nc2nc3ccccc3n3nnnc23)c1`, for which the max activation is 5.21% (inactive). For `CCOC(=O)Cc1cccc(-c2cc(CCCCCCc3ccc(O[C@H]4O[C@H](COC(C)=O)[C@@H](OC(C)=O)[C@H](OC(C)=O)[C@@H]4OC(C)=O)c(-c4cccc(CC(=O)OCC)c4)c3)ccc2O[C@H]2O[C@H](COC(C)=O)[C@@H](OC(C)=O)[C@H](OC(C)=O)[C@@H]2OC(C)=O)c1` the value was -9.52% (inactive); for `Cc1c(O)cc2c(c1C)O[C@](C)(CCC[C@H](C)CCC[C@H](C)CCCC(C)C)CC2`, 13.3% (inactive). As for `Cc1c(OC(C)C(=O)NCC2CCC(C(=O)O)CC2)ccc2c1oc(=O)c1ccccc12` (stereo not given), the max activation is -0.808% (inactive).

`COC(=O)c1ccc2nc(-c3ccc(C)cc3)c(Cc3ccc(OC)cc3C)n2c1`: the max activation is -2.45% (inactive). For `COc1ccc(-n2c(=O)c3ccccc3n(Cc3ccccc3Cl)c2=O)cc1` the value was 4.01% (inactive); for `CCOC(=O)CSC1=C(C#N)C(c2sccc2C)CC(=O)N1` (stereo not given), 31.9% (active). In the case of `CCc1ccc(-n2nnc(-c3nc(-c4ccccc4)no3)c2C)cc1`, the max activation is 6.45% (inactive). In the case of `O=C1NS(=O)(=O)c2ccccc21`, the max activation is 0.55% (inactive). For the compound `CC[C@H](C)CCCCC(=O)N[C@@H](CCN)C(=O)N[C@H](C(=O)N[C@@H](CCN)C(=O)N[C@H]1CCNC(=O)[C@@H]([C@H](C)O)NC(=O)[C@H](CCN)NC(=O)[C@H](CCN)NC(=O)[C@H](CC(C)C)NC(=O)[C@@H](CC(C)C)NC(=O)[C@H](CCN)NC1=O)[C@@H](C)O` (X1-[Dab]T[Dab][Dab][Dab][dL]L[Dab][Dab][dT]; lactam 4-C), the max activation was -1.99% (inactive).

For the compound `O=S(=O)(c1ccc(OCC(O)CN2CCN(c3ccccc3Cl)CC2)cc1)N1CCOCC1` (stereo not given), the max activation is 7.66% (inactive). For `Brc1cccc(-c2nnn3c2nc(NC2CCCCC2)c2ccccc23)c1`, the max activation is -2.96% (inactive). In the case of `CC(CCc1ccc(O)cc1)NCc1ccc(Cl)cc1Cl` (stereo not given) it was 91.1% (active); in that of `Oc1ccccc1-c1nc2ccc(Cl)cn2c1Nc1ccc2c(c1)OCCO2`, -2.82% (inactive). In the case of `Cc1nn(-c2ccc(N3CCCCC3)nn2)c(C)c1CCC(=O)NCc1ccccc1F` it was 13.4% (inactive); in that of `CCOC(=O)c1cc(-c2sc(NC(=O)c3ccccc3)nc2C)n(Cc2ccccc2)n1`, 8.04% (inactive). In the case of `CC(C)c1ccccc1OCC(O)CN(CC(O)COc1cccc2ccccc12)C(C)C` (stereo not given) it was 13.3% (inactive). As for `COc1cc(C(=O)N2CCN(C/C=C/c3ccccc3)CC2)cc(OC)c1C`, the max activation was 49.9% (active). As to `O=C(Cn1nnc(-c2ccccc2)n1)NC(=O)NC1CCCC1`, the max activation was 4.92% (inactive). In the case of `Cc1ccccc1CN1CCC(CNC(=O)c2cc3ccc4cccnc4c3[nH]2)CC1`, the max activation is -21.1% (inactive). In the case of `S=c1[nH]nc(-c2cccs2)n1/N=C/c1cn(-c2ccccc2)nc1-c1ccc(Cl)cc1`, the max activation is 44.2% (active). For `Cn1c(CCN2CCN(c3ccccn3)CC2)nc2cc(NS(=O)(=O)c3ccc(F)cc3)ccc21`, the max activation is 2.61% (inactive). For `CO/N=C(\C(=O)N[C@@H]1C(=O)N2C(C(=O)O)=C(C[N+]3(C)CCCC3)CS[C@H]12)c1csc(N)n1` the value was 2.02% (inactive); for `CCCN(CCc1ccccc1)C1CCc2c(O)cccc2C1` (stereo not given), 110% (active).

Take `O=C1N(Cc2ccccc2)c2ccc(Cl)cc2C1(O)c1c[nH]c2ccccc12` (stereo not given): the max activation was 8.47% (inactive). In the case of `O=C(Nc1cc(Br)ccc1F)c1nc[nH]c1C(=O)NCc1ccccc1` it was -7.03% (inactive). For the compound `OC(COc1cccc2ccccc12)CN1CCN(c2ccccn2)CC1` (stereo not given), the max activation was 66.5% (active). In the case of `CNC(=O)c1[nH]cnc1C(=O)N[C@@H](CC(C)C)C(=O)OCc1ccccc1` it was 15.1% (inactive). Take `CCn1c(CNC(=O)c2cc(OC)c(OC)c(OC)c2)cc2cc(C)ccc21`: the max activation was 30.2% (active). On to `CCOC(=O)c1cnc(SCc2nc(N)nc(Nc3ccc(OC)cc3)n2)nc1N`, for which the max activation is 2.44% (inactive). In the case of `CCc1nc2ccccc2n(CCOCCOCCn2c(=O)c(CC)nc3ccccc32)c1=O` it was 1.74% (inactive); in that of `Cc1ccc(-c2nc(COC(=O)c3c(C)noc3C)cs2)cc1`, 32.5% (active); in that of `CCc1ccc(S(=O)(=O)n2ccnc2)cc1`, 8.12% (inactive). For `CN[C@@H]1[C@H](O[C@H]2[C@H](O[C@H]3[C@H](O)[C@@H](O)[C@H](N=C(N)N)[C@@H](O)[C@@H]3N=C(N)N)O[C@@H](C)[C@]2(O)CO)O[C@@H](CO)[C@H](O)[C@H]1O` the value was 4.88% (inactive); for `Cc1ccc(Nc2ccc3cc(S(=O)(=O)N4CCCCC4)ccc3n2)cc1F`, 3.49% (inactive); for `O=C(CCCCn1c(=O)c2ccccc2n(CC(=O)Nc2cccc(C(F)(F)F)c2)c1=O)NCc1ccc2c(c1)OCO2`, 6.91% (inactive).

Take `COC(=O)c1ccccc1NC(=O)Cn1c(=O)n(-c2cccc(C(F)(F)F)c2)c(=O)c2c(C)c(C)sc21`: the max activation was -14.9% (inactive).
